Laboratory results taken from the supplement of paper PMC12494721.
Counter-ions that a name gives are not always drawn.

Tested on: Escherichia coli IAI1
Experiment: fold change of Cadaverine concentration vs plate DMSO controls (fold change (ratio)); higher = more amine produced, active = hit call of the paper (significant change in both replicates, either direction)
Conditions: incubation time: 27 h, anaerobic, 37 °C;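 for the amine columns active = adjusted P below 0.05 in both replicates with a change the same way and a mean fold change under 0.8 or over 1.25; inactive = the rest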
Method in brief: (§1)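 Extracts of whole anaerobic mGAM cultures were analysed for amines by LC–triple-quadrupole MS with dynamic MRM and external calibration curves, with drift corrected within batch. Four gut strains were grown at 37 °C for 27 h in 80 µL wells with compounds at 20 µM final, sweeteners at 50 µM final. Each value expresses fold change over plate DMSO controls. The average of 2 biological replicates is shown.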

Compound | fold change of Cadaverine concentration
CN(C)CCC(c1ccc(Br)cc1)c1ccccn1 (centres undefined) [Brompheniramine maleate] (20 µM) | 1.2 (inactive)
c1coc(CNc2ncnc3[nH]cnc23)c1 [Kinetin] (20 µM) | 0.999 (inactive)
C#C[C@]1(O)CC[C@H]2[C@@H]3CCC4=CC(=O)CC[C@@H]4[C@H]3CC[C@@]21C [Norethindrone] (20 µM) | 0.98 (inactive)
Oc1ncnc2[nH]ncc12 [Allopurinol] (20 µM) | 1.01 (inactive)
COc1ccc(CN(CCN(C)C)c2ccccn2)cc1 [Pyrilamine maleate] (20 µM) | 1.57 (active)
CC(C)(C#N)c1cc(Cn2cncn2)cc(C(C)(C)C#N)c1 [Anastrozole] (20 µM) | 1.01 (inactive)
COC1=CC(=O)C[C@@H](C)[C@]12Oc1c(Cl)c(OC)cc(OC)c1C2=O [Griseofulvin] (20 µM) | 1.03 (inactive)
CC(C)(C)NCC(O)COc1cccc2c1CC(O)C(O)C2 (centres undefined) [Nadolol] (20 µM) | 1 (inactive)
CC1=C(CC(=O)O)c2cc(F)ccc2/C1=C\c1ccc([S+](C)[O-])cc1 (centres undefined) [Sulindac] (20 µM) | 0.995 (inactive)
O=C1NCN(c2ccccc2)C12CCN(CCCC(c1ccc(F)cc1)c1ccc(F)cc1)CC2 [Fluspirilene] (20 µM) | 1.02 (inactive)

Tested on: Klebsiella aerogenes DSM 30053
Experiment: as above
Conditions: incubation time: 27 h, anaerobic, 37 °C
Method in brief: as §1

Compound | fold change of Cadaverine concentration
CC(C)(C)NC[C@H](O)c1ccc(O)c(CO)c1 [Levalbuterol hydrochloride] (20 µM) | 0.994 (inactive)
C[N+]1(CCCCC[N+]2(C)CCCC2)CCCC1 [Pentolinium bitartrate] (20 µM) | 0.999 (inactive)
O=C1c2cccc(O)c2C(=O)c2c(O)cccc21 [Danthron] (20 µM) | 1.01 (inactive)
O=C(N/N=C/c1ccc([N+](=O)[O-])o1)c1ccc(O)cc1 [Nifuroxazide] (20 µM) | 1.02 (inactive)
COC(=O)Nc1nc2cc(Sc3ccccc3)ccc2[nH]1 [Fenbendazole] (20 µM) | 0.991 (inactive)
CN(C)CCOC(c1ccccc1)c1ccccc1.Cn1c(=O)c2[nH]c(Cl)nc2n(C)c1=O [Dimenhydrinate] (20 µM) | 0.985 (inactive)
CCc1ccc(C(=O)C(C)CN2CCCCC2)cc1 (centres undefined) [Eperisone Hydrochloride] (20 µM) | 0.991 (inactive)
CC12CC3CC(C)(C1)CC(N)(C3)C2 [Memantine hydrochloride] (20 µM) | 0.992 (inactive)
COc1ccc2[nH]cc(CCNC(C)=O)c2c1 [Melatonin] (20 µM) | 1 (inactive)
CCC(=O)O[C@]1(C(=O)CCl)[C@@H](C)C[C@H]2[C@@H]3CCC4=CC(=O)C=C[C@]4(C)[C@@]3(F)[C@@H](O)C[C@@]21C [Clobetasol propionate] (20 µM) | 0.999 (inactive)
CC[C@@H](CO)NCCN[C@@H](CC)CO [Ethambutol dihydrochloride] (20 µM) | 1.01 (inactive)
CC(=O)CC(c1ccc([N+](=O)[O-])cc1)c1c(O)c2ccccc2oc1=O (centres undefined) [Acenocoumarol] (20 µM) | 1.01 (inactive)
CCOC1O[C@H]([C@@H](COCc2ccccc2)OCc2ccccc2)[C@H](OCc2ccccc2)[C@H]1O (some centres undefined) [Tribenoside] (20 µM) | 0.987 (inactive)
COc1ccc(C[C@@H]2c3cc(OC)c(OC)cc3CC[N@+]2(C)CCC(=O)OCCCCCOC(=O)CC[N@@+]2(C)CCc3cc(OC)c(OC)cc3[C@H]2Cc2ccc(OC)c(OC)c2)cc1OC [Cisatracurium besylate] (20 µM) | 1.07 (inactive)
O=C1CN2Cc3c(ccc(Cl)c3Cl)N=C2N1 [Anagrelide] (20 µM) | 1.01 (inactive)
Cc1c(C)c2c(c(C)c1O)CCC(C)(C(=O)O)O2 (centres undefined) [Trolox] (20 µM) | 0.984 (inactive)
COc1cc(C(=O)NCc2ccc(OCCN(C)C)cc2)cc(OC)c1OC [Trimethobenzamide hydrochloride] (20 µM) | 0.903 (inactive)
CC=CC(=O)N(CC)c1ccccc1C [Crotamiton] (20 µM) | 1.01 (inactive)
CCOC(=O)C1=C(C)NC(C)=C(C(=O)OCC)C1c1ccccc1/C=C/C(=O)OC(C)(C)C [Lacidipine] (20 µM) | 0.979 (inactive)
CCOC(=O)CC(=O)N1CCSC1COc1ccccc1OC (centres undefined) [Moguisteine] (20 µM) | 0.987 (inactive)

Compound | fold change of Cadaverine concentration
CC(=O)OCC(=O)NCCCOc1cccc(CN2CCCCC2)c1 [Roxatidine acetate hydrochloride] (20 µM) | 1.01 (inactive)
Clc1ccc(C(Cn2ccnc2)OCc2csc3c(Cl)cccc23)c(Cl)c1 (centres undefined) [Sertaconazole nitrate] (20 µM) | 1.03 (inactive)
CC[N+](C)(CC)CCOC(=O)C1c2ccccc2Oc2ccccc21 [Methantheline bromide] (20 µM) | 0.984 (inactive)
CN1[C@@H]2CC[C@H]1C[C@@H](OC(c1ccccc1)c1ccccc1)C2 [Benztropine mesylate] (20 µM) | 0.995 (inactive)
Nc1c(Br)cc(Br)cc1CN[C@H]1CC[C@H](O)CC1 [Ambroxol hydrochloride] (20 µM) | 0.991 (inactive)
COCCCC/C(=N\OCCN)c1ccc(C(F)(F)F)cc1 [Fluvoxamine maleate] (20 µM) | 0.997 (inactive)
Clc1ccc(COC(Cn2ccnc2)c2ccc(Cl)cc2Cl)c(Cl)c1 (centres undefined) [Miconazole] (20 µM) | 1.01 (inactive)
CCCCCCCCCCCCCCCC[N+](C)(C)CCN(Cc1ccc(OC)cc1)c1ncccn1 [Thonzonium bromide] (20 µM) | 0.995 (inactive)
CCCN(CCC)C(=O)C(CCC(=O)O)NC(=O)c1ccccc1 (centres undefined) [Proglumide] (20 µM) | 1.01 (inactive)
CN(C)CCC(c1ccc(Br)cc1)c1ccccn1 (centres undefined) [Brompheniramine maleate] (20 µM) | 1.03 (inactive)
c1coc(CNc2ncnc3[nH]cnc23)c1 [Kinetin] (20 µM) | 1.01 (inactive)
C#C[C@]1(O)CC[C@H]2[C@@H]3CCC4=CC(=O)CC[C@@H]4[C@H]3CC[C@@]21C [Norethindrone] (20 µM) | 0.989 (inactive)
Oc1ncnc2[nH]ncc12 [Allopurinol] (20 µM) | 1.01 (inactive)
COc1ccc(CN(CCN(C)C)c2ccccn2)cc1 [Pyrilamine maleate] (20 µM) | 1.04 (inactive)
CC(C)(C#N)c1cc(Cn2cncn2)cc(C(C)(C)C#N)c1 [Anastrozole] (20 µM) | 0.994 (inactive)
COC1=CC(=O)C[C@@H](C)[C@]12Oc1c(Cl)c(OC)cc(OC)c1C2=O [Griseofulvin] (20 µM) | 0.999 (inactive)
CC(C)(C)NCC(O)COc1cccc2c1CC(O)C(O)C2 (centres undefined) [Nadolol] (20 µM) | 1 (inactive)
CC1=C(CC(=O)O)c2cc(F)ccc2/C1=C\c1ccc([S+](C)[O-])cc1 (centres undefined) [Sulindac] (20 µM) | 1.02 (inactive)
O=C1NCN(c2ccccc2)C12CCN(CCCC(c1ccc(F)cc1)c1ccc(F)cc1)CC2 [Fluspirilene] (20 µM) | 0.995 (inactive)
